# PubChem BioAssay (EPA / NIEHS)
# Several values for one entry are separate records, joined by “and”; a condition that tells them apart may be missing. Identical values can stand only once. More than one record can exist for a structure, and the calls need not agree. Activity calls are given as the source filed them. How the source made its calls: active means hit-call score of the fitted dose curve at least 0.9, where 1 is the maximum; inactive means score below 0.9.
# Read-out: Macrophage colony-stimulating factor (MCSF), CSF1 (gene 1435)
# Assay: BSK_hDFCGF_MCSF: BioMAP Diversity Plus: hDFCGF Assay for Macrophage colony-stimulating factor (MCSF) Biomarker Activity (AID 2283060)
# Settings: AC50: primary human foreskin fibroblasts, actives raise or lower the signal unless noted; outcome: primary human foreskin fibroblasts, actives raise or lower the signal unless noted
# Description: BSK_hDFCGF is a cell-based, multiplexed-readout assay that uses foreskin fibroblast, a human skin primary cell, with measurements taken at 24 hours after chemical dosing in a 96-well plate.BSK_hDFCGF_MCSF is an assay component measured in the BSK_hDFCGF assay. It measures M-CSF antibody related to regulation of gene expression using ELISA technology.Data from the assay component BSK_hDFCGF_MCSF was analyzed into 1 assay endpoint. This assay endpoint, BSK_hDFCGF_MCSF, was analyzed with bidirectional fitting relative to DMSO as the negative control and baseline of activity. Using a type of binding reporter, gain or loss-of-signal activity can be used to understand changes in the signaling as they relate to the gene CSF1. Furthermore, this assay endpoint can be referred to as a primary readout, because this assay has produced multiple assay endpoints where this one serves a signaling function. To generalize the intended target to other relatable targets, this assay endpoint is annotated to the cytokine intended target family, where the subfamily is colony stimulating factor.
# The levels of cell surface (or secreted, indicated by the prefix "s") biomarker endpoints were measured by ELISA. Overt cytotoxicity to cells in confluent adherent cultures (all systems other than the BT system) was assessed by measuring total protein levels using sulforhodamine B (SRB) staining in parallel cultures at the time of biomarker measurements, indicated as SRB endpoints. For proliferation assays for adherent cell types, individual cell types are cultured at sub-confluence and relative cell numbers quantified by SRB staining at time points optimized for each system (48 h: 3C and CASM3C systems; 72 h: BT and HDF3CGF systems; 96 h: SAg system). SRB was performed by staining cells with 0.1% SRB after fixation with 10% TCA and reading wells at 560 nm.Viability and proliferation of PBMC (T cells) was quantified by Alamar Blue reduction for the SAg and BT systems. For PBMC viability (referred to as PBMC Cytotoxicity within the assay endpoint names), cells were plated (75,000/well in a 96-well plate) and then chemical samples added for 1 h before addition of activators, SEB and TSST-1 (20 ng/mL final concentration each). Cells were incubated for 90 h. Then, Alamar Blue (20 uL/well) (Invitrogen, Cat DAL1100) was added for 6 h, and the plates were read with a fluorescence microplate reader at 546/580 nm (excitation/emission). For PBMC proliferation, cells were plated and activated as above but incubated for only 16 h prior to addition of Alamar Blue. Plates were read after 6 h.
Compound,outcome,AC50
COc1ccccc1Oc1c(NS(=O)(=O)c2ccc(C(C)(C)C)cc2)nc(-c2ncccn2)nc1OCCO,inactive,–
OC(C(F)(F)F)(C(F)(F)F)C(O)(C(F)(F)F)C(F)(F)F,–,14.3 µM (active) and 19.2 µM (active)
Cc1c(C(N)=O)cc([N+](=O)[O-])cc1[N+](=O)[O-],inactive,–
CC(C)CC(=O)CC(C)CC(C)C (stereo not drawn),inactive,–
CN(C)Cc1cc(C(C)(C)C)c(O)c(C(C)(C)C)c1,inactive [setting not given],18.3 µM [setting not given] (active)
CC(C)C1OCCN1CCOC(=O)NCCCCCCNC(=O)OCCN1CCOC1C(C)C (stereo not drawn),inactive,–
C1CN(CCOCCN2CCOCC2)CCO1,inactive,–
CCCCC(CC)COC(=O)C=Cc1ccc(OC)cc1 (stereo not drawn),–,15.9 µM (active) and 12.6 µM (active)
Cc1cccnc1,inactive,–
COc1ccc(C(=O)c2ccccc2O)c(O)c1,inactive,–
CCC[Si](OC(C)=O)(OC(C)=O)OC(C)=O,inactive,–
CC[N+](CC)(CC(=O)Nc1c(C)cccc1C)Cc1ccccc1 (tested in a mixture with another compound),inactive,–
CN(C)CCC(c1ccc(Cl)cc1)c1ccccn1 (stereo not drawn),inactive,–
Oc1cccc2ccccc12,inactive,–
CCC(C)=NO,inactive,–
Cc1cc(-n2nc3ccc(Cl)cc3n2)c(O)c(C(C)(C)C)c1,inactive,–
O=[N+]([O-])c1cc(S(=O)(=O)Nc2ccccc2)ccc1Nc1ccccc1,–,29.3 µM (active) and 29.5 µM (active)
CC[N+](CC)(CC(=O)Nc1c(C)cccc1C)Cc1ccccc1,inactive,–
COC(=O)/C=C\C(=O)OC,inactive,–
CCCCCCCCCCCCCCCCCC[N+](C)(C)C,–,3.11 µM (active)
COc1cc(CNC(=O)CCCC/C=C/C(C)C)ccc1O,inactive,–
CCCCCCCCCCC1CO1 (stereo not drawn),–,20 µM (active)
CCCCCCC(O)CCCCCCCCCCC(=O)OC (stereo not drawn),inactive,–
CN(C)c1ccc(C(c2ccccc2)c2ccc(N(C)C)cc2)cc1,inactive,–
Sc1nc2ccccc2s1,inactive,–
O=C(C(=O)c1ccccc1)c1ccccc1,inactive,–
CCCCCCCCCC/C=C/C1CC(=O)OC1=O (stereo not drawn),inactive,–
